Source: PubChem BioAssay
TbPYK inhibitor: inhibitors of Trypanosoma brucei pyruvate kinase; Q57TT1; TbPYK enzyme, Kinase-Glo Plus ATP luminescence, 45 min; Potency, µM (highest dose often 76.8 µM), for the others: at the top dose activity, negative = inhibition, actives largely listed as inhibitors; 0.12% of 410,000 active; AID 624173; note: nearly all actives have a fitted effect of over 50% in size
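In this concentration-response screen, enzyme-free wells defined baseline while DMSO plates tracked drift. Each reaction combined TbPYK, substrate, compound and 130 uM ADP for 45 min at room temperature. Kinase-Glo Plus luminescence gave the signal.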
RE007 growth inh: less growth of the S. pombe RE007 Vpr strain; S. pombe RE007 Vpr strain, BacTiter-Glo ATP luminescence, 24 h; Potency, µM (doses to about 92.2 µM), inactives show at the top dose activity change, negative = less growth, usual class: inhibitors; 0.21% of 360,000 active; AID 651644; active = well fitted falling curve with a large enough effect; inconclusive = small, poorly fitted or top-dose-only effect; inactive = no such curve, though single readings can be large or run the other way; note: nearly all actives have a fitted effect of over 50% in size
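Fission yeast RE007 carrying one integrated HIV-1 vpr copy, seeded at OD 0.01 in PMG+AL medium with 23 nL pinned compound. Grown 24 h at 30 degrees; viability read by BacTiter-Glo luminescence after 5 min.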
FMDV inh: foot and mouth disease virus antiviral activity; FMDV antiviral cell-based qHTS; Potency, µM (highest dose often 57.9 µM), for the others: top-dose activity change, negative = inhibition, actives largely listed as inhibitors; 1.2% of 410,000 active; calls by dose curve; tested in HEK293T cells; note: read-out not given here; nearly all actives have a fitted effect of over 45% in size
Sm TGR block: S. mansoni TGR enzyme inhibition; Q962Y6; Potency, µM (titrated, usually from 114 µM), for inactives: top-dose activity change, negative = inhibition, hits mostly inhibitors; purified TGR, DTNB reduction, TNB absorbance 405 nm; 3% of 360,000 active; note: nearly all actives have a fitted effect of over 60% in size
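TGR 20 nM + NADPH 100 uM (dispensed conc.), cpd preinc 15 min RT; start with NADPH (500 uM addition) then DTNB (15 mM addition). Kinetic TNB absorbance, 405 nm filter. Four-parameter Hill fit across titration.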
An asterisk follows results filed as active; ? = inconclusive; . = no result shown; ! = not active in a repeat; [ ] = another dose, or the depositor's remark. Only some compounds are listed: those with a hit (about 3.7% of all), similar ones and a draw of the others. Unless noted, calls come from the whole dose curve; as a rule, active = well fitted curve in the direction sought with a large enough effect; inconclusive = small, poorly fitted or top-dose-only effect, or another doubt; inactive = no such curve, though single readings can be large; an effect the other way counts as inactive or inconclusive. % is set by controls: 0 for no effect and ±100 for the full control effect; potency is the fitted concentration of half-maximal effect.

SMILES | TbPYK inhibitor | RE007 growth inh | FMDV inh | Sm TGR block
O=C(CCOc1ccccc1)N(Cc1cccnc1)c1nc2c(Cl)cccc2s1 | -15%[15.4 µM] | . | ? | 1.1µM*
O=S(=O)(c1c(F)cccc1F)N1CCN(Cc2c(O)ccc3ccccc23)CC1 | 0% | -6% | ? | 2.2µM*
Cn1cc(C(=O)O)c(-c2ccc3c(c2)OCCCO3)n1 | -4% | -2% | -2% | 1%
CC(=O)NC[C@@H]1CN(c2ccc(N3CCOCC3)c(F)c2)C(=O)O1 | -6% | . | . | .
CCS(=O)(=O)c1nc(S(=O)(=O)c2ccc(Cl)cc2)c(N2CCOCC2)s1 | -10% | -2% | -1% | 22µM*
COc1cccc(CNc2ncnc3sc(C(=O)N4CCOCC4)c(C)c23)c1OC | . | . | -14% | .
CCc1[nH]c(=O)c(C#N)c2c1CCCC2 | 0% | 10% | 6% | 4%
Cc1nn(C)cc1C(C)NC(=O)c1cc(COc2cccc3cnccc23)on1 (centres undefined) | -2% | -8% | 20µM* | -14%
CCCNC(=O)c1n[nH]c(=O)c2ccccc12 | 0% | -5% | -15% | -13%
CCOC(=O)Cc1csc(NC(=O)c2ccc([N+](=O)[O-])cc2[N+](=O)[O-])n1 | -2% | 5% | -8% | -10%
CC(C)c1ccc(N2C(=O)NC(=O)/C(=C/C=C/c3ccco3)C2=O)cc1 | -26% | 13% | 13µM* | ?
CCOC(=O)c1c(CC(C)C)csc1NC(=O)COC(=O)c1cnc(C)cn1 | 3% | 12% | 5% | .
O=[N+]([O-])c1ccc(/C=C2\CCC(C3=CCCC3)=C2N2CCOCC2)cc1 | -17% | ? | -15% | 32µM*
CC(=O)Nc1cccc(NC(=S)Nc2ccc(F)c(Cl)c2)c1 | 5% | 0% | 8% | 28µM*
Cc1ccc2c(CN3CC(C)CC(C)C3)cc(=O)oc2c1 (centres undefined) | 4% | 2% | 3% | 89µM*
C=CCN1C(=O)NC(c2ccccc2)(C(F)(F)F)S/C1=C(\C#N)c1nnc(N2CCOCC2)n1-c1ccccc1 (centres undefined) | 5% | 11% | 32µM* | -20%
COc1ccc(CCNC(=O)c2ccc(CNS(=O)(=O)c3ccc(C(C)(C)C)cc3)cc2)cc1OC | -11% | 18% | -10% | -3%
CN(C)CC(C)(O)c1ccc2c(c1)CN(Cc1cnn(-c3ccccc3)c1)CCO2 (centres undefined) | . | . | -7% | .
Cn1c(SCc2cccc([N+](=O)[O-])c2)nc2ccccc2c1=O | 5% | 38% | 20µM* | -5%
CO/N=C(\C(=O)N[C@@H]1C(=O)N2C(C(=O)OCOC(=O)C(C)(C)C)=C(/C=C\c3scnc3C)CS[C@H]12)c1csc(N)n1 | . | . | 1% | .
O=S(=O)(NCCC(c1ccc(F)cc1)c1ccco1)c1ccccc1 (centres undefined) | ? | -3% | 4.5µM* | ?
COc1ccc(S(=O)(=O)N2CCC(c3nc4ccccc4[nH]3)CC2)cc1 | -2% | -18% | 0% | -8%
CCOc1ccc(N(C)S(=O)(=O)c2cc(-c3cc(C)no3)ccc2C)cc1 | 0% | 7% | 20µM* | 8%
O=C1/C(=C/c2cccs2)SC(=S)N1NS(=O)(=O)c1ccccc1 | -8% | ? | 8% | -32%
CN[C@H](CC(C)C)C(=O)N[C@H]1C(=O)N[C@@H](CC(N)=O)C(=O)N[C@H]2C(=O)N[C@H]3C(=O)N[C@H](C(=O)N[C@H](C(=O)O)c4cc(O)cc(O)c4-c4cc3ccc4O)[C@H](O)c3ccc(c(Cl)c3)Oc3cc2cc(c3O[C@@H]2OC(CO)[C@@H](O)[C@H](O)[C@H]2O[C@H]2C[C@](C)(N)[C@H](O)[C@H](C)O2)Oc2ccc(cc2Cl)[C@H]1O (some centres undefined) | 2% | . | . | .
SMILES | TbPYK inhibitor | RE007 growth inh | FMDV inh | Sm TGR block
CC(C)(C)c1cc(CSC(=S)NC2CCS(=O)(=O)C2)c(Br)c(C(C)(C)C)c1 (centres undefined) | 3% | -4% | 16µM* | -2%
Cc1cccc(NC(=O)c2cc3c([nH]c2=O)CC(c2ccccc2)CC3=O)c1 (centres undefined) | 2% | . | -12% | -1%
Cc1noc(C(=O)NCc2ccccc2)c1Cl | 1% | 2% | 0% | 5%
Cc1cnc(C(=O)Nc2ccccc2-n2cccc2)cn1 | 3% | -25% | 5% | 50µM*
COc1ccc(CCN(C)C(=O)COC(=O)/C=C/c2ccc(C)o2)cc1OC | ? | 4% | -10% | 16µM*
Cc1ccc(C(=O)Nc2ccc3ncccc3c2)cc1 | -4% | -8% | 14µM* | -11%
CCn1c(C)cc(=S)c2ccccc21 | -7% | -6% | -24% | 4µM*
CC(=O)n1cc(N(C(=O)CCl)c2ccc(C)cc2)c2ccccc21 | -1% | 4% | 14µM* | 0.71µM*
Cc1cccc(N2CCN(C(=O)C3CCCN(S(=O)(=O)c4ccc5c(c4)oc(=O)n5C)C3)CC2)c1C (centres undefined) | -1% | . | 11µM* | -7%
